Test results published in the supplement of paper PMC4723716.

System: Plasmodium falciparum NF54 gametocytes
Test: viability index relative to DMSO control (fraction); higher = less gametocyte killing
Settings: 12.5 µM, incubation time: 72 h
Method in brief: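 The viability index expresses each well's gametocyte particle count relative to the plate mean of solvent-only wells. Stage I–V P. falciparum NF54 gametocytes (0.50% gametocytemia, 1.25% hematocrit, 40 µl of serum-containing medium) were exposed to compound at 12.5 µM for 72 hr at 37°C under low oxygen in 384-well plates. They were stained for 20 min with 5 µl of 5 µM MitoTracker Red CMXRos, and 5 µl was then transferred into 40 µl of 500 nM dye in serum-free medium for imaging of three fields 30 min later.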

[1] = gametocyte stage: Stage I viability index
[2] = gametocyte stage: Stage II viability index
[3] = gametocyte stage: Stage III viability index
[4] = gametocyte stage: Stage IV viability index
[5] = gametocyte stage: Stage V viability index

| Compound | viability index [1] | viability index [2] | viability index [3] | viability index [4] | viability index [5] |
| --- | --- | --- | --- | --- | --- |
| C=CCc1c(C)nc2ccccc2c1O | 0.92 | 0.671 | 0.798 | 0.793 | 1.05 |
| COc1cc(C(=O)ON=C(N)Cc2cccc3ccccc23)cc(OC)c1OC | 0.0175 | 0.0391 | 0.157 | 0.12 | 0.0909 |
| Cc1cc(C)c2nc(N3CCC(C(=O)NCCCN4CCC(N5CCCCC5)CC4)CC3)sc2c1 | 0.0166 | 0.204 | 0.455 | 0.477 | 0.352 |
| O=C(NCc1ccco1)C1CCN(S(=O)(=O)c2ccc(Br)cc2)CC1 | 0.938 | 0.983 | 0.99 | 0.824 | 0.945 |
| CCOc1ccccc1CNC(=O)C1c2ccccc2C(=O)N(CC(C)C)C1c1cccs1 (stereo not given) | 0.579 | 0.549 | 0.795 | 0.793 | 1.08 |
| CCOc1ccc2nc(C)cc(Nc3ccc(N(C)C)cc3)c2c1 | 0.157 | 0.571 | 0.868 | 0.943 | 0.857 |
| COc1ccc(Nc2nc(NCc3ccccc3)c3ccccc3n2)cc1 | 0.0331 | 0.107 | 0.562 | 0.593 | 0.286 |
| Cc1ccc(-c2cc3c(SCC(=O)Nc4cc(C(F)(F)F)ccc4Cl)nccn3n2)cc1 | 1.03 | 0.896 | 1.11 | 0.921 | 0.791 |
| CC(C)(C)C(=O)Nc1ccc(C(=O)Nc2cccc(-c3nc4ccccc4[nH]3)c2)cc1 | 0.111 | 0.592 | 0.694 | 0.833 | 0.604 |
| N=c1n(CCN2CCCCC2)c2ccccc2n1CC(=O)c1ccc(Cl)c(Cl)c1 | 0.115 | 0.281 | 0.848 | 0.886 | 0.753 |
| COc1ccc(-c2c(C)nn3c(N)c(C#N)cnc23)cc1OC | 0.0343 | 0.00676 | 0.0325 | 0.0942 | 0.0769 |
| CCOC(=O)c1c(C)n(-c2ccc(Cl)cc2)c2ccc(OC(=O)C=Cc3ccccc3)cc12 | 0.708 | 0.792 | 1.01 | 0.964 | 0.978 |
| CCOC(=O)C1(Cc2ccccc2)CCN(Cc2cccc(OC)c2O)CC1 | 0.0586 | 0.0716 | 0.404 | 0.522 | 0.649 |
| CCOc1cc2c(cc1OCC)C(c1cc(OC)c(O)cc1Cl)NCC2 (stereo not given) | 0.0243 | 0.0957 | 0.513 | 0.723 | 0.626 |
| COc1ccc(C(=O)Nc2ccc(Cl)cc2C(=O)Nc2ccncc2)cc1 | 0.0232 | 0.557 | 0.915 | 0.763 | 0.692 |
| O=C(NNc1cc(N2CCCC2)nc(N2CCCC2)n1)c1ccccc1 | 0 | 0.00749 | 0.275 | 0.516 | 0.377 |
| COCCN(C(=O)Cc1cccs1)C(C(=O)NCc1ccc(OC)cc1)c1ccc(C(C)C)cc1 (stereo not given) | 0.846 | 0.801 | 1.18 | 1.11 | 0.967 |
| CCCCC(O)(c1ccc(Cl)cc1)C(CN1CCOCC1)c1ccc(Cl)cc1 (stereo not given) | 0.941 | 0.896 | 0.871 | 0.763 | 0.701 |
| CCCCCCc1cc2cc(-c3nc4ccccc4[nH]3)c(=Nc3ccccc3C)oc2cc1O | 0.0472 | 0.138 | 0.501 | 0.601 | 0.506 |
| CCn1c(SCC(=O)Nc2cc(C(F)(F)F)ccc2Cl)nc2ccccc2c1=O | 0.787 | 0.953 | 1.17 | 1.14 | 1.03 |

| Compound | viability index [1] | viability index [2] | viability index [3] | viability index [4] | viability index [5] |
| --- | --- | --- | --- | --- | --- |
| COc1ccc(C=C2SC(Nc3ccc(F)cc3)=NC2=O)c(OC)c1 | 0.76 | 0.669 | 0.676 | 0.646 | 0.558 |
| c1ccc(Cn2c(N=Nc3c(Nc4ccccc4)ccc4ccccc34)nc3ccccc32)cc1 | 0.00884 | 0.0106 | 0.058 | 0.149 | 0.209 |
| COc1cccc(C(=O)NC(c2ccc(C)cc2)c2cc(Cl)c3cccnc3c2O)c1 (stereo not given) | 0.116 | 0.0583 | 0.0814 | 0.247 | 0.039 |
| CCCCCC(=O)N1c2ccccc2N=C2CC(c3ccc(OC)c(OC)c3)CC(O)=C2C1c1ccc(C(F)(F)F)cc1 (stereo not given) | 0.0365 | 0.0251 | 0.0919 | 0.219 | 0.429 |
| CCCCc1c(C)nc2c(OC)cccc2c1O | 1.07 | 0.942 | 1.03 | 0.954 | 1.1 |
| Cc1ccc(C)c(-c2csc(Nc3ccc(C)c(C)c3)n2)c1 | 0.856 | 0.815 | 0.82 | 0.639 | 0.558 |
| COc1ccc(-n2ccnc2SCC(=O)Nc2cc(C)ccc2C)c(OC)c1 | 1.07 | 0.949 | 0.975 | 0.939 | 0.989 |
| c1ccc(C2=Nc3ccccc3N=C(c3ccccc3)c3ccccc32)cc1 | 0.0839 | 0.0541 | 0.0543 | 0.123 | 0.0909 |
| COc1ccccc1CNC(=O)CCn1c(=O)[nH]c2ccsc2c1=O | 0.477 | 0.712 | 1 | 0.805 | 0.769 |
| O=C(Nc1ccc(Cl)cc1)N1CCN(c2ccc3nncn3n2)CC1 | 0.865 | 1.02 | 1.15 | 1.14 | 1.11 |
| COc1cc(OC)cc(N2C(=O)N(Cc3ccc(C(C)(C)C)cc3)c3ccccc3S2(=O)=O)c1 | 1.04 | 0.96 | 1 | 0.785 | 0.662 |
| O=C(NC1CCN(Cc2ccccc2)CC1)c1cc(-c2cccnc2)nc2ccc(Cl)cc12 | 0.53 | 0.609 | 0.989 | 1.18 | 0.725 |
| Cc1sc(NC(=O)c2ccccc2)c(C(c2cccs2)N2CCN(c3ccccc3)CC2)c1C (stereo not given) | 1 | 0.74 | 0.905 | 0.753 | 0.545 |
| CC(C)=CCN1CCC(C(=O)Nc2ccc(-c3nc4ccccc4[nH]3)cc2)CC1 | 0.0674 | 0.525 | 0.921 | 0.912 | 0.967 |
| COc1ccc(-c2cc3c(SCC(=O)Nc4cc(C(F)(F)F)ccc4Cl)nccn3n2)cc1 | 1.04 | 0.886 | 1.06 | 0.924 | 1.05 |
| CCN(CC)CCNc1ncnc2c1[nH]c1ccc(Cl)cc12 | 0.0354 | 0.373 | 0.818 | 0.763 | 0.451 |
| Cc1cc(Nc2ccc(Cl)cc2)n2nc(C(F)(F)F)nc2n1 | 0.957 | 0.975 | 1.03 | 0.97 | 1 |
| CCC(=O)Nc1nnc(Cc2ccc(OC)c(OC)c2)s1 | 1.02 | 0.965 | 0.901 | 1.08 | 1.38 |
| CCOc1ccc(Nc2ccnc3cc(Cl)ccc23)cc1 | 0.0699 | 0.411 | 0.852 | 0.728 | 0.558 |
| COc1ccccc1CNC(=O)C1c2ccccc2C(=O)N(CC(C)C)C1c1cccs1 (stereo not given) | 0.951 | 0.807 | 1.01 | 0.976 | 1 |

| Compound | viability index [1] | viability index [2] | viability index [3] | viability index [4] | viability index [5] |
| --- | --- | --- | --- | --- | --- |
| CCOC(=O)c1cnc2ccc(CC)cc2c1O | 0.377 | 0.505 | 0.734 | 0.733 | 0.846 |
| Oc1ccccc1CN1CCC2(CCCN(Cc3ccccc3F)C2)C1 (stereo not given) | 0.0166 | 0.161 | 0.509 | 0.657 | 1.07 |
| COc1ccc(NC(=O)C2c3ccccc3C(=O)N(CC(C)C)C2c2cccs2)cc1Cl (stereo not given) | 0.0453 | 0.00483 | 0.0636 | 0.24 | 0.11 |
| O=C(Nc1ccc(N2CCCCC2)c(Cl)c1)c1ccc(Br)o1 | 0.673 | 0.726 | 0.762 | 0.787 | 0.978 |
| Cc1ccc(-c2cc(C(=O)Nc3ccc(S(=O)(=O)N4CCCCC4)cc3)[nH]n2)c(O)c1 | 0.453 | 0.939 | 0.973 | 1.09 | 0.967 |
| OC(Cn1nnc2ccccc21)Cn1c2ccc(Br)cc2c2cc(Br)ccc21 (stereo not given) | 0.634 | 0.684 | 1.04 | 0.972 | 1.21 |
| COc1ccccc1CNC(=O)CCn1c(=O)[nH]c2ccccc2c1=O | 0.867 | 0.898 | 0.912 | 0.951 | 0.912 |
| CCOc1cc2c(cc1OCC)C(c1cc(Cl)ccc1O)NCC2 (stereo not given) | 0.0411 | 0.0883 | 0.488 | 0.532 | 0.675 |
| O=C(Nc1cccc(C2=NCCN2)c1)Nc1cccc(C2=NCCN2)c1 | 0.565 | 0.718 | 0.773 | 0.908 | 0.818 |
| COc1ccc(Br)cc1C1Nc2ccc3ccccc3c2C2=C1C(=O)CC(c1ccccc1)C2 (stereo not given) | 0.44 | 0.729 | 0.873 | 0.939 | 1.05 |
| Cc1ccccc1OCCSc1nc2ccc(NC(=O)c3ccccc3)cc2s1 | 0.83 | 0.863 | 0.944 | 0.835 | 0.922 |
| CCCN(CCC)CC(O)COc1ccccc1C(=O)Nc1ccccc1 (stereo not given) | 0.0829 | 0.175 | 0.46 | 0.593 | 0.516 |
| Fc1ccc2[nH]c3c(NCCCN4CCOCC4)ncnc3c2c1 | 0.053 | 0.564 | 0.873 | 0.866 | 0.78 |
| Cc1c(C)n(CC(O)CNC2CCCCC2C)c2ccccc12 (stereo not given) | 0.0939 | 0.217 | 0.644 | 0.766 | 0.923 |
| CC(C)(C)c1ccc(C2CC3=Nc4ccccc4N(C(=O)c4ccccc4Cl)C(c4ccc(F)cc4)C3=C(O)C2)cc1 (stereo not given) | 0.278 | 0.223 | 0.472 | 0.503 | 0.429 |
| COCCNCC(O)Cn1c2ccc(Cl)cc2c2cc(Cl)ccc21 (stereo not given) | 0.105 | 0.0937 | 0.407 | 0.511 | 0.429 |
| CCOC(=O)c1cn(CC)c2cc(N(C)CCc3ccc(OC)c(OC)c3)c(F)cc2c1=O | 0.63 | 0.723 | 0.912 | 0.827 | 0.923 |
| CCCCN(CCCC)S(=O)(=O)c1ccc(NC(=O)c2ccco2)cc1 | 0.943 | 0.963 | 0.951 | 0.842 | 0.831 |
| CCOC(=O)C1=C(C)N=c2sc(=Cc3ccccc3O)c(=O)n2C1c1ccc(OC)c2ccccc12 (stereo not given) | 0.0358 | 0.06 | 0.197 | 0.468 | 0.481 |
| CC(=O)Nc1nnc(SCc2c(C)cc(C(C)(C)C)cc2C)s1 | 0.854 | 0.701 | 0.894 | 0.793 | 0.912 |
